PubChem BioAssay AID1159580 (chemical genetic matrix, 2015)
The whole screen tested about 5,500 compounds, of which about 2,000 (36%) were called active. Roughly 18% stayed inconclusive and do not appear here. Rule as the data show it: active = normalized growth mostly below about 0.91 (no sharp cut-off); inconclusive = no clear call, values can overlap the other calls; inactive = mostly above about 0.92. Some of the results follow.

Test: chemical genetic growth profiling, strain panel (AID 1159580);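 also: tested at 20 µM; growth read once vehicle control cultures reached saturation at 30 °C; 1 = growth at the plate median or of vehicle wells; lower values mean less growth of the strain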
Conditions: S. cerevisiae deletion strains, growth OD

Measured: normalized growth

C/C1=C/CC(C)(C)/C=C/C/C(C)=C/CC1
active: locus YLR039C, strain RIC1, stronger effect = lower value 0.651 | locus YMR307W, strain GAS1, stronger effect = lower value 0.536 | locus YOR184W, strain ser1, stronger effect = lower value 0.865 | locus YPL055C, strain LGE1, stronger effect = lower value 0.76
inactive: locus YJR066W, strain TOR1, stronger effect = lower value 0.986 | locus YKL009W, strain mrt4, stronger effect = lower value 0.962 | locus YKL068W, stronger effect = lower value 0.991 | locus YKL085W, strain MDH1 (second series), stronger effect = lower value 0.963 | locus YKL085W, strain MDH1, stronger effect = lower value 0.963 | locus YKL160W, strain elf1, stronger effect = lower value 1.02 | locus YKR001C, strain vps1, stronger effect = lower value 0.98 | locus YKR026C, strain gcn3, stronger effect = lower value 0.983 | locus YKR091W, strain srl3, stronger effect = lower value 0.987 | locus YLL001W, strain dnm1, stronger effect = lower value 1 | locus YLL026W, stronger effect = lower value 0.99 | locus YLL041C, strain sdh2, stronger effect = lower value 0.998 | locus YLR027C, strain aat2, stronger effect = lower value 1.01 | locus YLR058C, strain SHM2, stronger effect = lower value 1.01 | locus YLR102C, strain apc9, stronger effect = lower value 1.01 | locus YLR113W, strain HOG1, stronger effect = lower value 1.02 | locus YLR221C, strain rsa3, stronger effect = lower value 0.961 | locus YLR258W, strain gsy2, stronger effect = lower value 0.998 | locus YLR262C, strain YPT6 (second series), stronger effect = lower value 0.994 | locus YLR262C, strain YPT6, stronger effect = lower value 0.789 | locus YLR268W, strain sec22, stronger effect = lower value 1 | locus YLR320W, strain mms22, stronger effect = lower value 0.968 | locus YLR330W, strain CHS5, stronger effect = lower value 0.974 | locus YLR342W, strain FKS1 (second series), stronger effect = lower value 0.986 | locus YLR342W, strain FKS1, stronger effect = lower value 0.989 | locus YLR357W, strain rsc2, stronger effect = lower value 0.968 | locus YLR370C, strain arc18, stronger effect = lower value 1.01 | locus YLR371W, strain rom2, stronger effect = lower value 0.998 | locus YLR384C, strain iki3, stronger effect = lower value 0.984 | locus YLR418C, strain cdc73, stronger effect = lower value 0.929 | locus YML016C, strain PPZ1, stronger effect = lower value 1.04 | locus YML032C, strain rad52, stronger effect = lower value 0.99 | locus YML120C, strain ndi1, stronger effect = lower value 1 | locus YML124C, strain tub3, stronger effect = lower value 1.01 | locus YMR058W, strain fet3, stronger effect = lower value 0.992 | locus YMR078C, strain ctf18, stronger effect = lower value 1.01 | locus YMR125W, strain sto1, stronger effect = lower value 1.01 | locus YMR129W, stronger effect = lower value 0.992 | locus YMR205C, strain PFK2, stronger effect = lower value 0.994 | locus YMR223W, strain ubp8, stronger effect = lower value 1 | locus YMR231W, strain pep5, stronger effect = lower value 0.966 | locus YNL067W, strain RPL9B, stronger effect = lower value 0.869 | locus YNL071W, strain lat1, stronger effect = lower value 0.998 | locus YNL183C, strain NPR1, stronger effect = lower value 0.995 | locus YNL209W, strain ssb2, stronger effect = lower value 1 | locus YNL233W, strain BNI4, stronger effect = lower value 0.96 | locus YNL250W, strain rad50, stronger effect = lower value 0.973 | locus YNL271C, strain bni1, stronger effect = lower value 0.998 | locus YNL298W, strain CLA4, stronger effect = lower value 0.989 | locus YNL307C, strain MCK1, stronger effect = lower value 1.02 | locus YNL322C, strain KRE1 (second series), stronger effect = lower value 0.979 | locus YNL322C, strain KRE1, stronger effect = lower value 0.973 | locus YNR049C, strain mso1, stronger effect = lower value 0.976 | locus YNR052C, strain pop2, stronger effect = lower value 0.964 | locus YOL006C, strain TOP1, stronger effect = lower value 0.917 | locus YOL012C, strain htz1 1.09 | locus YOL147C, strain pex11, stronger effect = lower value 1.02 | locus YOR001W, strain rrp6, stronger effect = lower value 0.944 | locus YOR061W, strain CKA2, stronger effect = lower value 1.03 | locus YOR069W, strain VPS5, stronger effect = lower value 1.02 | locus YOR070C, strain gyp1, stronger effect = lower value 0.983 | locus YOR080W, strain dia2, stronger effect = lower value 0.969 | locus YOR083W, strain WHI5, stronger effect = lower value 1.02 | locus YOR106W, strain vam3, stronger effect = lower value 0.995 | locus YOR136W, strain idh2, stronger effect = lower value 0.995 | locus YOR144C, strain elg1, stronger effect = lower value 1.01 | locus YOR231W, strain MKK1, stronger effect = lower value 1.02 | locus YOR265W, strain rbl2, stronger effect = lower value 0.997 | locus YOR270C, strain vph1, stronger effect = lower value 0.932 | locus YOR290C, strain snf2, stronger effect = lower value 0.995 | locus YOR316C, strain cot1, stronger effect = lower value 1.01 | locus YPL051W, strain arl3, stronger effect = lower value 0.991 | locus YPL078C, strain atp4, stronger effect = lower value 1.01 | locus YPL106C, strain sse1, stronger effect = lower value 1.03 | locus YPL240C, strain hsp82, stronger effect = lower value 1.02 | locus YPL241C, strain CIN2, stronger effect = lower value 1.02 | locus YPL256C, strain CLN2, stronger effect = lower value 1.06 | locus YPR119W, strain clb2, stronger effect = lower value 1.01 | locus YPR141C, strain kar3, stronger effect = lower value 1 | locus YPR163C, strain tif3, stronger effect = lower value 1.01 | locus YPR167C, strain met16, stronger effect = lower value 1.01 | strain wtn01, stronger effect = lower value 0.993
